Holding throughout (experiment): PBM; 200 nM protein, PBS
What all share (conditions): dsDNA, one strand shown

For assay [1], the target named is T1, NKX2-4 (Homo sapiens, UniProt Q9H2Z4 175-261, P217L).
T1 sequence: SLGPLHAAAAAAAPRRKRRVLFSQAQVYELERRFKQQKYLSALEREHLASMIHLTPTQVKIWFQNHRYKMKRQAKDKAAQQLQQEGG

In assay [2] the target is T2, NKX2-4 (Homo sapiens, UniProt Q9H2Z4 175-261, T231S).
T2 sequence: T1 sequence with L43P, T57S

In assay [3] the target is T3, NKX2-4 (Homo sapiens, UniProt Q9H2Z4 175-261).
T3 sequence: T1 sequence with L43P

In assay [4] the target is T4, NKX2-4 (Homo sapiens, UniProt Q9H2Z4 175-261, R246Q).
T4 sequence: T1 sequence with L43P, R72Q

Changes are numbered by the printed parent chain.

For ACGCCGCA, the binding signal in assay [1] is 9.67 upbm affinity estimate (log intensity, higher = more binding, comparable within an allelic series); in assay [2] it was 9.65 upbm affinity estimate (log intensity, higher = more binding, comparable within an allelic series); in assay [3], 9.64 upbm affinity estimate (log intensity, higher = more binding, comparable within an allelic series); in assay [4] it was 9.74 upbm affinity estimate (log intensity, higher = more binding, comparable within an allelic series).
With ACCGCAAC, the binding signal in assay [1] was 9.55 upbm affinity estimate (log intensity, higher = more binding, comparable within an allelic series); in assay [2] it was 9.45 upbm affinity estimate (log intensity, higher = more binding, comparable within an allelic series); in assay [3], 9.49 upbm affinity estimate (log intensity, higher = more binding, comparable within an allelic series); in assay [4] it was 9.62 upbm affinity estimate (log intensity, higher = more binding, comparable within an allelic series).
Turning to CGGAATCA, the binding signal in assay [1] was 9.89 upbm affinity estimate (log intensity, higher = more binding, comparable within an allelic series); in assay [2], 9.89 upbm affinity estimate (log intensity, higher = more binding, comparable within an allelic series); in assay [3] it was 9.83 upbm affinity estimate (log intensity, higher = more binding, comparable within an allelic series); in assay [4], 9.94 upbm affinity estimate (log intensity, higher = more binding, comparable within an allelic series).
As to AGAGCACT, the binding signal in assay [1] is 12 upbm affinity estimate (log intensity, higher = more binding, comparable within an allelic series); in assay [2] it was 12.3 upbm affinity estimate (log intensity, higher = more binding, comparable within an allelic series); in assay [3] it was 11.9 upbm affinity estimate (log intensity, higher = more binding, comparable within an allelic series); in assay [4], 12.3 upbm affinity estimate (log intensity, higher = more binding, comparable within an allelic series).
As to GCTATAGC, the binding signal in assay [1] is 9.92 upbm affinity estimate (log intensity, higher = more binding, comparable within an allelic series); in assay [2], 9.98 upbm affinity estimate (log intensity, higher = more binding, comparable within an allelic series); in assay [3], 9.84 upbm affinity estimate (log intensity, higher = more binding, comparable within an allelic series); in assay [4], 9.91 upbm affinity estimate (log intensity, higher = more binding, comparable within an allelic series).
Take GTCTCGCA: the binding signal was 9.7 upbm affinity estimate (log intensity, higher = more binding, comparable within an allelic series) in assay [1]; 9.57 upbm affinity estimate (log intensity, higher = more binding, comparable within an allelic series) in assay [2]; 9.65 upbm affinity estimate (log intensity, higher = more binding, comparable within an allelic series) in assay [3]; 9.64 upbm affinity estimate (log intensity, higher = more binding, comparable within an allelic series) in assay [4].
Turning to ACGGCGCC, the binding signal in assay [1] was 9.61 upbm affinity estimate (log intensity, higher = more binding, comparable within an allelic series); in assay [2] it was 9.62 upbm affinity estimate (log intensity, higher = more binding, comparable within an allelic series); in assay [3], 9.59 upbm affinity estimate (log intensity, higher = more binding, comparable within an allelic series); in assay [4], 9.67 upbm affinity estimate (log intensity, higher = more binding, comparable within an allelic series).
As to AGACTGAC, the binding signal was 9.52 upbm affinity estimate (log intensity, higher = more binding, comparable within an allelic series) in assay [1]; 9.58 upbm affinity estimate (log intensity, higher = more binding, comparable within an allelic series) in assay [2]; 9.63 upbm affinity estimate (log intensity, higher = more binding, comparable within an allelic series) in assay [3]; 9.64 upbm affinity estimate (log intensity, higher = more binding, comparable within an allelic series) in assay [4].
Regarding CGGGTACG, the binding signal in assay [1] was 9.52 upbm affinity estimate (log intensity, higher = more binding, comparable within an allelic series); in assay [2], 9.68 upbm affinity estimate (log intensity, higher = more binding, comparable within an allelic series); in assay [3], 9.69 upbm affinity estimate (log intensity, higher = more binding, comparable within an allelic series); in assay [4], 9.6 upbm affinity estimate (log intensity, higher = more binding, comparable within an allelic series).
Consider CTCAAGCA, for which the binding signal in assay [1] was 11.8 upbm affinity estimate (log intensity, higher = more binding, comparable within an allelic series); in assay [2] it was 12.1 upbm affinity estimate (log intensity, higher = more binding, comparable within an allelic series); in assay [3], 11.8 upbm affinity estimate (log intensity, higher = more binding, comparable within an allelic series); in assay [4] it was 12.2 upbm affinity estimate (log intensity, higher = more binding, comparable within an allelic series).
Take GCACTCGA: the binding signal is 12.5 upbm affinity estimate (log intensity, higher = more binding, comparable within an allelic series) in assay [1]; 13 upbm affinity estimate (log intensity, higher = more binding, comparable within an allelic series) in assay [2]; 12.5 upbm affinity estimate (log intensity, higher = more binding, comparable within an allelic series) in assay [3]; 13.1 upbm affinity estimate (log intensity, higher = more binding, comparable within an allelic series) in assay [4].
As for AGCTGCGG, the binding signal in assay [1] is 9.39 upbm affinity estimate (log intensity, higher = more binding, comparable within an allelic series); in assay [2], 9.21 upbm affinity estimate (log intensity, higher = more binding, comparable within an allelic series); in assay [3] it was 9.33 upbm affinity estimate (log intensity, higher = more binding, comparable within an allelic series); in assay [4] it was 9.45 upbm affinity estimate (log intensity, higher = more binding, comparable within an allelic series).
Take CTCTTGAA: the binding signal is 12.5 upbm affinity estimate (log intensity, higher = more binding, comparable within an allelic series) in assay [1]; 12.8 upbm affinity estimate (log intensity, higher = more binding, comparable within an allelic series) in assay [2]; 12.3 upbm affinity estimate (log intensity, higher = more binding, comparable within an allelic series) in assay [3]; 13 upbm affinity estimate (log intensity, higher = more binding, comparable within an allelic series) in assay [4].
For GAACTGGC, the binding signal in assay [1] was 9.51 upbm affinity estimate (log intensity, higher = more binding, comparable within an allelic series); in assay [2], 9.49 upbm affinity estimate (log intensity, higher = more binding, comparable within an allelic series); in assay [3], 9.54 upbm affinity estimate (log intensity, higher = more binding, comparable within an allelic series); in assay [4], 9.65 upbm affinity estimate (log intensity, higher = more binding, comparable within an allelic series).
Take CTCGAGTA: the binding signal in assay [1] is 12.3 upbm affinity estimate (log intensity, higher = more binding, comparable within an allelic series); in assay [2] it was 12.6 upbm affinity estimate (log intensity, higher = more binding, comparable within an allelic series); in assay [3], 12.1 upbm affinity estimate (log intensity, higher = more binding, comparable within an allelic series); in assay [4], 12.6 upbm affinity estimate (log intensity, higher = more binding, comparable within an allelic series).
For AAAGTACT, the binding signal in assay [1] was 12.4 upbm affinity estimate (log intensity, higher = more binding, comparable within an allelic series); in assay [2] it was 12.8 upbm affinity estimate (log intensity, higher = more binding, comparable within an allelic series); in assay [3], 12.3 upbm affinity estimate (log intensity, higher = more binding, comparable within an allelic series); in assay [4], 12.8 upbm affinity estimate (log intensity, higher = more binding, comparable within an allelic series).
Take CTACTCAA: the binding signal is 12.1 upbm affinity estimate (log intensity, higher = more binding, comparable within an allelic series) in assay [1]; 12.5 upbm affinity estimate (log intensity, higher = more binding, comparable within an allelic series) in assay [2]; 12 upbm affinity estimate (log intensity, higher = more binding, comparable within an allelic series) in assay [3]; 12.4 upbm affinity estimate (log intensity, higher = more binding, comparable within an allelic series) in assay [4].
In the case of CCCCGCCG, the binding signal in assay [1] was 9.51 upbm affinity estimate (log intensity, higher = more binding, comparable within an allelic series); in assay [2] it was 9.45 upbm affinity estimate (log intensity, higher = more binding, comparable within an allelic series); in assay [3] it was 9.54 upbm affinity estimate (log intensity, higher = more binding, comparable within an allelic series); in assay [4], 9.57 upbm affinity estimate (log intensity, higher = more binding, comparable within an allelic series).

(Values after publication PMC11006913.)
